{"source": "PubChem BioAssay (NCATS)", "note": "Results filed as inconclusive are left out. A call without a number means that no potency is given here. Active and inactive are the calls of the source. Calls follow the shape of the dose curve; as a rule, active = well fitted inhibition curve with a large enough effect; inconclusive = small, poorly fitted or top-dose-only effect; inactive = no such curve, though single readings can be large or run the other way. Potency is read from the fitted curve at half-maximal effect."}
{"target": "Retinaldehyde dehydrogenase 3 (Homo sapiens) (UniProt P47895)", "assay": "qHTS for Inhibitors of the Aldehyde Dehydrogenase Family (ALDH1A3) Confirmatory screens (AID 2061311); also: nearly all actives have a fitted effect of over 60% in size", "conditions": "ALDH inhibition qHTS; series mostly up to 46 µM"}
{"compound": "O=C1NC(=O)/C(=C/c2cccn2-c2ccc(P(O)O)cc2)N1", "Potency": "inactive"}
{"compound": "Cc1cc(NC(=O)c2ccc([S+](=O)([O-])NCc3ccc(Cl)c(Cl)c3)cc2)no1", "Potency": "inactive"}
{"compound": "Cc1nnc(-c2cnn(C)c2N)n1CCCn1ccnc1", "Potency": "inactive"}
{"compound": "Cn1ncc(-c2nnc(-c3ccccc3)n2CCCn2ccnc2)c1N", "Potency": "inactive"}
{"compound": "O=C(NC1CCCc2c1cnn2-c1ccc(F)cc1F)c1ccccn1", "note": "(stereo not drawn)", "Potency": "inactive"}
{"compound": "O=C(O)c1ccc2c(c1)C(=O)N([C@H](Cc1ccc(F)cc1)C(=O)O)C2=O", "Potency": "inactive"}
{"compound": "CC(C)(C)c1ccc(SC2=NS(=O)(=O)c3ccccc32)cc1", "Potency": "inactive"}
{"compound": "Cc1cc2c(s1)c1cnn(Cc3c(Cl)ccc(C)c3F)c(=O)c1n2C", "Potency": "inactive"}
{"compound": "Cc1ccc(C[C@@H](NS(=O)(=O)c2ccc(C(=O)O)cc2)C(=O)O)cc1", "Potency": "inactive"}
{"compound": "COc1ccc(C2Nc3ccccc3C(=O)N2CCO)cc1COc1ccc(NC(C)=O)cc1", "note": "(stereo not drawn)", "Potency": "10 µM (active)"}
{"compound": "O=S1(=O)N=C(Oc2ccccc2)c2ccccc21", "activity change, negative = inhibition": "-14.1% [at 0.022 µM] (inactive)"}
{"compound": "Cc1ccccc1C[C@H](C(=O)O)N1C(=O)c2ccc(C(=O)O)cc2C1=O", "Potency": "inactive"}
{"compound": "Cc1nc2ccccn2c1P(=O)(c1ccccc1)c1ccccc1", "Potency": "inactive"}
{"compound": "Cc1ccc2nc(-c3ccccn3)c(Nc3ccccc3C)n2c1", "Potency": "inactive"}
{"compound": "Cc1noc(C)c1-c1csc(N2CCC(C(N)=O)CC2)n1", "Potency": "inactive"}
{"compound": "C[C@@](Cc1ccccc1)(C(=O)O)N1C(=O)c2ccc(C(=O)O)cc2C1=O", "Potency": "inactive"}
{"compound": "COc1ccc(C2=Nn3c(nnc3-c3cccc(OC)c3OC)SC2)cc1", "Potency": "inactive"}
{"compound": "COC(=O)c1ccc2c(c1)S(=O)(=O)N=C2Sc1cc(C)ccc1C", "Potency": "inactive"}
{"compound": "CC(C)(C)c1ccc(C[C@H](C(=O)O)N2C(=O)c3ccc(C(=O)O)cc3C2=O)cc1", "Potency": "inactive"}
{"compound": "O=C(C1CCN(c2nc(-c3ccc(Br)cc3)cs2)CC1)N1CCNCC1", "Potency": "inactive"}
{"compound": "CCc1nn2c(=O)cc(-c3ccncc3)nc2s1", "Potency": "inactive"}
{"compound": "Cc1ccc2nc3sc(C(=O)NCc4ccco4)cc3cc2c1", "Potency": "10.1 µM (active)"}
{"compound": "O=C1c2ccccc2NC(c2ccc(-c3cccc([N+](=O)[O-])c3)o2)N1O", "note": "(stereo not drawn)", "Potency": "4.49 µM (active)"}
{"target": "Retinal dehydrogenase 2 (Homo sapiens) (UniProt O94788)", "assay": "qHTS for Inhibitors of the Aldehyde Dehydrogenase Family (ALDH1A2) Confirmation screens (AID 2061314); also: nearly all actives have a fitted effect of over 65% in size", "conditions": "ALDH1A2 enzyme inhibition qHTS confirmation; series mostly up to 45.9 µM"}
{"compound": "Cc1nc(C)c(-c2ccc3ncnc(NCc4ncc[nH]4)c3c2)s1", "Potency": "inactive"}
{"compound": "COc1ccc(C2=Nn3c(nnc3-c3cc(OC)ccc3OC)SC2)c(OC)c1", "Potency": "inactive"}
{"compound": "CC(=O)N(C(C)=O)n1c(C)nc2sc3c(c2c1=O)CCNC3", "Potency": "inactive"}
{"compound": "CCC(=O)C1CCCN(C(=O)CC(c2ccc3c(c2)OCO3)c2c(O)cc(OC)cc2OC)C1", "note": "(stereo not drawn)", "Potency": "inactive"}
{"compound": "Cc1cccc(OC2=NS(=O)(=O)c3ccccc32)c1", "Potency": "inactive"}
{"compound": "N[C@@H](CCC(=O)O)C(=O)Nc1ccc(Cl)cc1C(=O)c1ccc[nH]1", "Potency": "inactive"}
{"compound": "Cc1cccc2c(C(=O)O)cc(Cl)nc12", "Potency": "inactive"}
{"compound": "Fc1cc(Nc2nc(-c3ccncc3)nc3ccccc23)ccc1N1CCCCC1", "Potency": "0.712 µM (active)"}
{"compound": "COc1cccc(C2c3c(ncn(CCCN4CCOCC4)c3=N)Oc3ccc4ccccc4c32)c1", "note": "(stereo not drawn)", "Potency": "inactive"}
{"compound": "Cc1cc(N2C(=O)c3ccccc3C2=O)n[nH]1", "Potency": "inactive"}
{"compound": "O=C1[C@@H]2[C@H]3CC[C@H](C3)[C@@H]2C(=O)N1CCCCN1CCN(c2ncccn2)CC1", "Potency": "inactive"}
{"compound": "CC(=O)SCC(CC(=O)c1ccc(C)cc1)C(=O)O", "note": "(stereo not drawn)", "Potency": "inactive"}
{"compound": "N#Cc1c(-c2csc(-c3no[n+]([O-])c3C#N)c2)no[n+]1[O-]", "Potency": "2.25 µM (active)"}
{"compound": "CCCCN(CCCNC(=S)NCCCc1cnc[nH]1)c1ccc(Br)cn1", "Potency": "8.96 µM (active)"}
{"compound": "O=C(O)c1ccc(S(=O)(=O)N[C@H](Cc2ccccc2)C(=O)O)cc1", "Potency": "inactive"}
{"compound": "CCc1nnc(-c2cnn(C)c2N)n1CCCn1ccnc1", "Potency": "inactive"}
{"compound": "CCCCNc1ccc(C(=O)OCCN(CC)CC)cc1", "Potency": "inactive"}
{"compound": "O=C1NC(=O)/C(=C/c2cccn2-c2ccc(P(O)O)cc2)N1", "Potency": "inactive"}
{"compound": "Cc1cc(NC(=O)c2ccc([S+](=O)([O-])NCc3ccc(Cl)c(Cl)c3)cc2)no1", "Potency": "inactive"}
{"compound": "Cc1nnc(-c2cnn(C)c2N)n1CCCn1ccnc1", "Potency": "inactive"}
{"compound": "Cn1ncc(-c2nnc(-c3ccccc3)n2CCCn2ccnc2)c1N", "Potency": "inactive"}
{"compound": "O=C(NC1CCCc2c1cnn2-c1ccc(F)cc1F)c1ccccn1", "note": "(stereo not drawn)", "Potency": "inactive"}
{"compound": "O=C(O)c1ccc2c(c1)C(=O)N([C@H](Cc1ccc(F)cc1)C(=O)O)C2=O", "Potency": "inactive"}
{"compound": "CC(C)(C)c1ccc(SC2=NS(=O)(=O)c3ccccc32)cc1", "Potency": "12.7 µM (active)"}
{"compound": "Cc1cc2c(s1)c1cnn(Cc3c(Cl)ccc(C)c3F)c(=O)c1n2C", "Potency": "inactive"}
{"compound": "Cc1ccc(C[C@@H](NS(=O)(=O)c2ccc(C(=O)O)cc2)C(=O)O)cc1", "Potency": "inactive"}
{"compound": "COc1ccc(C2Nc3ccccc3C(=O)N2CCO)cc1COc1ccc(NC(C)=O)cc1", "note": "(stereo not drawn)", "Potency": "14.2 µM (active)"}
{"compound": "O=S1(=O)N=C(Oc2ccccc2)c2ccccc21", "Potency": "inactive"}
{"compound": "Cc1ccccc1C[C@H](C(=O)O)N1C(=O)c2ccc(C(=O)O)cc2C1=O", "Potency": "inactive"}
{"compound": "Cc1nc2ccccn2c1P(=O)(c1ccccc1)c1ccccc1", "Potency": "inactive"}
{"compound": "Cc1ccc2nc(-c3ccccn3)c(Nc3ccccc3C)n2c1", "Potency": "inactive"}
{"compound": "Cc1noc(C)c1-c1csc(N2CCC(C(N)=O)CC2)n1", "Potency": "inactive"}
{"compound": "C[C@@](Cc1ccccc1)(C(=O)O)N1C(=O)c2ccc(C(=O)O)cc2C1=O", "Potency": "inactive"}
{"compound": "COc1ccc(C2=Nn3c(nnc3-c3cccc(OC)c3OC)SC2)cc1", "Potency": "inactive"}
{"compound": "COC(=O)c1ccc2c(c1)S(=O)(=O)N=C2Sc1cc(C)ccc1C", "Potency": "14.2 µM (active)"}
{"compound": "CC(C)(C)c1ccc(C[C@H](C(=O)O)N2C(=O)c3ccc(C(=O)O)cc3C2=O)cc1", "Potency": "inactive"}
{"compound": "O=C(C1CCN(c2nc(-c3ccc(Br)cc3)cs2)CC1)N1CCNCC1", "Potency": "inactive"}
{"compound": "CCc1nn2c(=O)cc(-c3ccncc3)nc2s1", "Potency": "25.2 µM (active)"}
{"compound": "Cc1ccc2nc3sc(C(=O)NCc4ccco4)cc3cc2c1", "Potency": "7.12 µM (active)"}
{"compound": "O=C1c2ccccc2NC(c2ccc(-c3cccc([N+](=O)[O-])c3)o2)N1O", "note": "(stereo not drawn)", "Potency": "2.52 µM (active)"}
